Assay [1] is described as follows: ATG_NFI_CIS: Attagene CIS-FACTORIAL HepG2 Assay for human Nuclear Factor I (NFI) (AID 2282989). The settings on record: HepG2 cis-regulatory reporter, NFI response element transcription; actives raise or lower the signal. The method in brief: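 Reporter transcription driven by endogenous transcription factors in HepG2 cells; 24 h treatment. Quantitation by labelled RT-PCR fragments on capillary electrophoresis, gain- or loss-of-signal relative to DMSO.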

Assay [2] has as its target Myc proto-oncogene protein (Homo sapiens) (UniProt P01106). In words: ATG_Myc_CIS: Attagene CIS-FACTORIAL HepG2 Assay for human Myelocytomatosis (Myc) Proto-Oncogene Transcription Factor (AID 2282990). The settings on record: HepG2, Attagene cis-reporter transcription factor activity; actives raise or lower the signal. The method in brief:
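Cells of the HepG2 human liver line bear multiple cis-driven reporter transcription units. Reporter mRNA after 24 h exposure is reverse-transcribed, amplified, labelled and resolved by capillary electrophoresis, with gain- or loss-of-signal fitting relative to DMSO.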

Assay [3] can be described thus: ATG_NRF2_ARE_CIS: Attagene CIS-FACTORIAL HepG2 Assay for human Nuclear Factor Erythroid 2 Related Factor 2 (NFR2) response to Antioxidant Response Elements (ARE) (AID 2282992). The settings on record: HepG2 Attagene ARE/NRF2 reporter, transcription factor activity; actives raise or lower the signal. The gist of the method:
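HepG2 cells transiently transfected with multiplexed cis-element reporter constructs, 24 h after chemical dosing; reporter mRNA quantified by RT-PCR, fluorescent primer extension, HpaI digestion and capillary electrophoresis. Bidirectional fit relative to DMSO.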

Assay [4] is described as follows: ATG_Oct_MLP_CIS: Attagene CIS-FACTORIAL HepG2 Assay for human Octamer-Binding Transcription Factor (Oct) (AID 2282993). The following applies: HepG2 Attagene cis-factorial Oct reporter, mRNA; actives raise or lower the signal. The gist of the method: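 Transfected HepG2 cells, 24 h treatment. Reporter mRNA quantified by RT-PCR–capillary electrophoresis; bidirectional fitting against DMSO.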

Assay [5] is described as follows: BSK_3C_TissueFactor: BioMAP Diversity Plus: 3C Assay for Tissue Factor Biomarker Activity (AID 2282997). The settings on record: BioMAP 3C HUVEC, tissue factor biomarker readout; actives raise or lower the signal. The gist of the method:
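Primary human umbilical vein endothelial cells in the 3C system were exposed to test chemical for 24 h, then Tissue Factor measured by ELISA. Activity was fitted bidirectionally against DMSO as negative control and baseline.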

Assay [6] is described as follows: BSK_3C_uPAR: BioMAP Diversity Plus: 3C Assay for Urokinase-type plasminogen activator receptor (uPAR) Biomarker Activity (AID 2282998). The following applies: BioMAP 3C HUVEC, uPAR biomarker ELISA; actives raise or lower the signal. The method in brief: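 Readout: ELISA for surface uPAR. System: human umbilical vein endothelial primary cells, 24 h after chemical exposure. Analysis: bidirectional fit, DMSO baseline.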

The nature of assay [7]: BSK_3C_VCAM1: BioMAP Diversity Plus: 3C Assay for Vascular cell adhesion molecule 1 (VCAM1) Biomarker Activity (AID 2282999). The following applies: BioMAP 3C HUVEC, VCAM1 ELISA, cytokine-stimulated; actives raise or lower the signal. The method in brief:
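Endothelial cells from human umbilical vein are treated with test chemical. At 24 h, VCAM-1 is measured by ELISA, and responses in either direction are fitted relative to DMSO.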

Assay [8] is described as follows: BSK_4H_Eotaxin3: BioMAP Diversity Plus: 4H Assay for Eotaxin 3 Biomarker Activity (AID 2283000).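 Further: CCL26 protein level quantified by ELISA in parallel with SRB cytotoxicity check.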 The following applies: primary human endothelial cells (HUVEC); actives raise or lower the signal. The gist of the method:
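HUVEC, 24 h post-dose, ELISA for Eotaxin-3/CCL26. Gain or loss of signal fitted bidirectionally vs DMSO baseline.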

In assay [9] the target is Cellular tumor antigen p53 (Homo sapiens) (UniProt P04637). In words: ATG_p53_CIS: Attagene CIS-FACTORIAL HepG2 Assay for human p53 Transcription Factor (AID 2282994). The following applies: HepG2 p53 cis-element reporter, Attagene mRNA; actives raise or lower the signal. The method in brief:
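HepG2 cells transiently transfected with cis-regulated multiple reporter transcription units, dosed 24 h. Reporter mRNA measured by RT-PCR, 6-FAM primer extension, HpaI digestion and capillary electrophoresis; bidirectional fit relative to DMSO.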

Assay [10] can be described thus: ATG_NF_kB_CIS: Attagene CIS-FACTORIAL HepG2 Assay for human Nuclear Factor Kappa B (NF-kB) (AID 2282991). The settings on record: HepG2 Attagene cis-factorial NF-kB reporter mRNA; actives raise or lower the signal. The method in brief: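 Readout is reporter transcript level, gain or loss versus DMSO, measured 24 h post-dose via RT-PCR, fluorescent labelling and capillary electrophoresis. Human HepG2 liver cells carried transiently transfected CIS reporter constructs reflecting endogenous factors.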

SMILES strings stand for the structures. Where a structure was tested more than once in an assay, its records may differ in their call. The source made the active and inactive calls. How the source made its calls: active means hit-call score of the fitted dose curve at least 0.9, where 1 is the maximum; inactive means score below 0.9.

Cellular tumor antigen p53 (Homo sapiens), sequence (P04637 whole entry, looked up): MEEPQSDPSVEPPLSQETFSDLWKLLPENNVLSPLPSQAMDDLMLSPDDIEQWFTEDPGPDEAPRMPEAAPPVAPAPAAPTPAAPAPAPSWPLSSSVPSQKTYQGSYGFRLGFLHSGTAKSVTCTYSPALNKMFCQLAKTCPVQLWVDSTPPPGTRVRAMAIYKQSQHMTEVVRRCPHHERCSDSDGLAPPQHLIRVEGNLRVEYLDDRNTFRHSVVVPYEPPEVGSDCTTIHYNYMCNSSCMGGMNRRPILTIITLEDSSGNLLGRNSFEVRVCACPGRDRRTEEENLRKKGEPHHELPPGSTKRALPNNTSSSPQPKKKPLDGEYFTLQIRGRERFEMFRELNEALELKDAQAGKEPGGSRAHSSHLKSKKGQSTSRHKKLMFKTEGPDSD
Myc proto-oncogene protein (Homo sapiens), sequence (P01106 whole entry, looked up): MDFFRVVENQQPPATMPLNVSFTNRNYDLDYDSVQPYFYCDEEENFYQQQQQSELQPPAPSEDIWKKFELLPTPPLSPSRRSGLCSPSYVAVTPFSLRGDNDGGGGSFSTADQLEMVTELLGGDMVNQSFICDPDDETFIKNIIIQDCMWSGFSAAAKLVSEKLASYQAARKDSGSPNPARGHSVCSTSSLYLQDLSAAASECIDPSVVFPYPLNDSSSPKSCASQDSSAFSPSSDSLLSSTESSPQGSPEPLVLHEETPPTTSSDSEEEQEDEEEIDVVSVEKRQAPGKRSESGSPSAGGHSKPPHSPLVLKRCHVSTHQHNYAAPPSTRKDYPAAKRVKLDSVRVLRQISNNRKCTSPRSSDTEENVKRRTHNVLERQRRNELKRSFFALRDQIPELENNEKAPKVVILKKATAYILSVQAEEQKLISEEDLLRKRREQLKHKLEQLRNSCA

For `Nc1ccn([C@@H]2O[C@H](CO)[C@@H](O)[C@@H]2O)c(=O)n1`, the call in [1], in [2], in assay [3], in assay [4], in assay [5] and in assay [6] was inactive. Moreover, the result in [7] and in assay [8] was inactive.

`CCc1cccc(CC)c1N`: the result in [1], in assay [2], in assay [3], in assay [4], in [9] and in assay [5] was inactive. The result in assay [6], in assay [7] and in assay [8] was inactive.

Consider `O=C1CN(N=Cc2ccc([N+](=O)[O-])o2)C(=O)N1`, for which the call in assay [2], in assay [4], in assay [9], in assay [5], in assay [6] and in [7] was inactive. The outcome in assay [8] was inactive.

Take `CC1(C)C(=O)N(Cl)C(=O)N1Cl`: the compound was classed as inactive in assay [1], in assay [2], in [3], in assay [4], in assay [9] and in [5]. Besides, the outcome in assay [6], in assay [7] and in assay [8] was inactive.

Regarding `Cc1cccc(O)c1C`, the outcome in assay [1], in assay [2], in assay [3], in assay [4], in [9] and in assay [5] was inactive. The result in assay [6], in assay [7] and in [8] was inactive. For the same compound, the AC50 in assay [9] was 168 µM (active).

Turning to `CCCCCCCCCCCCCCCCOS(=O)(=O)O`, the results for the AC50 in [1], in assay [3] and in assay [9] were 24.6 µM (active), 27.3 µM (active) and 24.9 µM (active), respectively. Also, the compound was called inactive in [2], in assay [4], in assay [5], in assay [6], in assay [7] and in [8].

Take `CC(C)c1nnc2ccc(-c3ocnc3-c3cc(F)ccc3F)cn12`: the compound was called inactive in [2], in assay [9], in [6], in assay [7] and in assay [8]. Besides, the results for the AC50 in assay [4] and in [5] were 130 µM (active) and 0.743 µM (active), respectively.

Consider `c1ccc(C(O[C@@H]2CCCN(CCc3ccc4c(c3)OCO4)C2)c2ccccc2)cc1`, for which the result in assay [1], in [2], in [5], in assay [7] and in assay [8] was inactive. In addition, the AC50 in [3] is 33 µM (active); in [4], 23.3 µM (active); in assay [9] it was 52.6 µM (active); in assay [6], 27.5 µM (active).

Take `COS(C)(=O)=O`: the outcome in assay [1], in [2], in assay [10], in assay [3], in [4] and in assay [5] was inactive. Besides, the outcome in assay [6], in [7] and in assay [8] was inactive.

`O=C(O)c1cccc(C(=O)O)c1`: the compound was classed as inactive in [1], in assay [2], in assay [3], in [4], in [5] and in assay [6]. Besides, the result in assay [7] and in assay [8] was inactive.

As to `NC(=O)N(O)[C@@H]1COc2cc(OCc3ccccc3)ccc21`, the compound was classed as inactive in [1], in [2], in assay [10], in assay [3], in assay [4] and in [5]. In addition, the outcome in [6], in assay [7] and in [8] was inactive.

For `O=c1[nH]cnc2c1ncn2[C@H]1CC[C@@H](CO)O1`, the compound was classed as inactive in assay [1], in [2], in assay [3], in [4], in assay [5] and in assay [6]. The result in [7] and in [8] was inactive.

In the case of `OC[C@H]1O[C@@H]2O[C@H]3[C@H](O)[C@@H](O)[C@@H](O[C@H]4[C@H](O)[C@@H](O)[C@@H](O[C@H]5[C@H](O)[C@@H](O)[C@@H](O[C@H]6[C@H](O)[C@@H](O)[C@@H](O[C@H]7[C@H](O)[C@@H](O)[C@@H](O[C@H]1[C@H](O)[C@H]2O)O[C@@H]7CO)O[C@@H]6CO)O[C@@H]5CO)O[C@@H]4CO)O[C@@H]3CO`, the call in assay [1], in assay [2], in [3], in [4], in [5] and in assay [6] was inactive. The result in assay [7] and in [8] was inactive.

In the case of `CCCCCCCCN(C)C`, the outcome in assay [1], in [2], in assay [3], in [4], in assay [9] and in [5] was inactive. The result in [6], in assay [7] and in [8] was inactive.

Consider `CC(C)C(=O)Nc1ccc([N+](=O)[O-])c(C(F)(F)F)c1`, for which the compound was classed as inactive in [1], in assay [2], in [5], in assay [6], in assay [7] and in assay [8]. Moreover, the results for the AC50 in assay [3] and in [4] were 25.3 µM (active) and 26.1 µM (active), respectively.

For the compound `c1ccc2ncccc2c1`, the call in assay [1], in [2], in [3], in [4], in [9] and in assay [5] was inactive. The result in [6], in assay [7] and in assay [8] was inactive.

In the case of `CCOC(N)=O`, the compound was classed as inactive in assay [1], in assay [2], in [3], in [4], in assay [9] and in [5]. Moreover, the outcome in assay [6], in assay [7] and in assay [8] was inactive.

Consider `O=S1(=O)CCCO1`, for which the outcome in assay [1], in assay [2], in [3], in [4], in assay [9] and in assay [5] was inactive. Besides, the result in [6], in assay [7] and in [8] was inactive.

Consider `Cc1ncc([C@@H](CCCCCCc2ccc3c(n2)NCCC3)CC(=O)O)cn1`, for which the compound was called inactive in [1], in assay [2], in assay [3], in [4], in assay [5] and in [6]. Moreover, the result in [7] and in assay [8] was inactive.

With `COCc1nnc(-c2ccc[n+]([O-])c2)n1-c1c(Cl)c(Cl)cc2[nH]c(=O)c(=O)[nH]c12`, the result in assay [1], in [2], in assay [3], in assay [4], in assay [5] and in assay [6] was inactive. In addition, the result in assay [7] and in assay [8] was inactive.

With `CCCc1ccccc1`, the call in [1], in [2], in assay [3], in assay [4], in assay [9] and in assay [5] was inactive. In addition, the result in assay [6], in assay [7] and in assay [8] was inactive.

Consider `CCCCCCCC1CCC(=O)O1` (stereo not given), for which the outcome in assay [2], in assay [4], in [9], in [5], in [6] and in [7] was inactive. In addition, in assay [8], the result was inactive.

Consider `C=CN1CCCC1=O`, for which the call in assay [1], in assay [2], in [3], in assay [4], in assay [9] and in assay [5] was inactive. In addition, the result in [6], in [7] and in [8] was inactive.

The record behind these values is PubChem BioAssay (EPA / NIEHS).
